Records with an inconclusive call do not appear. Entries that show only a call come without a potency. The source made the active and inactive calls. Unless noted, calls follow the shape of the full dose curve.

From PubChem BioAssay (Tox21) come the findings set out here.

Chain of Estrogen receptor beta (Homo sapiens) (Q92731 whole entry, looked up): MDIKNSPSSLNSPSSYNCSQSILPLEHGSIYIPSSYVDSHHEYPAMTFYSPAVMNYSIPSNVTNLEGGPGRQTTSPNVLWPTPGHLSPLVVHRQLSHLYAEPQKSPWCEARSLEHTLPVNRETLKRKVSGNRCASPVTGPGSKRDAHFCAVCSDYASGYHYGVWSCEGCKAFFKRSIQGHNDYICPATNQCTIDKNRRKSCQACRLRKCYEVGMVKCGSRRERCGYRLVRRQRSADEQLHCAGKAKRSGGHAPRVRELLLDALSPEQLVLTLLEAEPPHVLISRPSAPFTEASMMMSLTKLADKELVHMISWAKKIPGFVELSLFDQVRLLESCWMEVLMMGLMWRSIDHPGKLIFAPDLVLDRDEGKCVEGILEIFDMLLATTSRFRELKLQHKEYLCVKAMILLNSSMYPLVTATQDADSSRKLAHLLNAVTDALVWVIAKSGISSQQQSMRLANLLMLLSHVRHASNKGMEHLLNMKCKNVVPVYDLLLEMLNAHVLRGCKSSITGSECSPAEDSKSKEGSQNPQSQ

Test system in the first experiment: not listed separately
Nature of the experiment: qHTS assay to identify small molecule agonists of the sonic hedgehog signaling (Shh) pathway (AID 1259368).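 Also: NIH/3T3-derived 3T3Gli1-Luc cells carrying a stable Gli1-driven firefly luciferase reporter; nearly all actives have a fitted effect of over 15% in size.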 Particulars: NIH/3T3 Gli1-Luc reporter, luciferase, 24 h; series mostly up to 92.4 µM. The method, boiled down:
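3T3Gli1-Luc (NIH/3T3 clone, stable Gli1-Luc); 4 hr pre-incubation, then cpd in DMSO 24 hr, 37 C/5% CO2; luciferase reagent 30 min RT; luminescence.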
With `CCOc1ccccc1O`, the Potency entry was “inactive”.
In the case of `C=CC(C)CCC=C(C)C` (stereo not given), the Potency entry is “inactive”.
On the same count and under the same terms, next, `O=C(c1ccc(Cl)cc1)c1ccc(Cl)cc1`: “inactive”.
`OCCc1ccncc1`: the Potency entry was “inactive”.
On the same count and under the same terms, next, `CC(C)=CCC/C(C)=C/C=N/O`: “inactive”; `O=c1c2ccccc2oc2ccccc12`: “inactive”.
The same measure, in the same setting: the same measure for `CCCCCCCCC(=O)OCC(C)OC(=O)CCCCCCCC` (stereo not given): “inactive”.
Regarding `Cc1c(-c2cccnc2)c2ccccc2n1CCCCC(=O)O`, the Potency entry is “inactive”.
With `O=C(O)c1ccccc1[N+](=O)[O-]`, the Potency result is “inactive”.
Still for that read-out and setting: next, `Sc1nc(S)nc(S)n1`: “inactive”.
Still for that read-out and setting: the same measure for `O=C(Nc1ccccc1)c1cc([N+](=O)[O-])ccc1Cl`: “inactive”; for `CCC(C)CCCC(C)(C)O` (stereo not given): “inactive”.
The same measure, in the same setting: the same measure for `CC(C)(C(=O)O)c1ccc(C(O)CCCN2CCC(C(O)(c3ccccc3)c3ccccc3)CC2)cc1` (stereo not given): “inactive”; for `CCCC(=O)OCc1ccccc1`: “inactive”; for `NC(=O)c1ccccc1C(N)=O`: “inactive”.
Regarding `COc1ccc(CN(CCN(C)C)c2ncccn2)cc1`, the Potency result was “inactive”.
The same measure, in the same setting: next, `CCCc1ccc(OC)cc1`: “inactive”.
On the same count and under the same terms, next, `Cc1nc(C)c(C)nc1C`: “inactive”; `CC(CCl)OC(C)CCl` (stereo not given): “inactive”; `O=C(O)c1ccccc1-n1cc(C(=O)O)c(=O)c2cc(Nc3c(F)cc(F)cc3Cl)c(Cl)cc21`: “inactive”.
In the case of `CCCCCCCCCCCCCCCCC(=O)O`, the Potency entry was “inactive”.
The same measure, in the same setting: next, `CCCC1CCCC(=O)O1` (stereo not given): “inactive”.
Same read-out and setting: the same measure for `N#C[C@@H]1CC(F)(F)CN1C(=O)CNC1CC2CCC(C1)N2c1ncccn1` (stereo not given in full): “inactive”; for `CC(=O)Nc1ccn(C2COC(COC(=O)c3ccccc3)O2)c(=O)n1` (stereo not given): “inactive”; for `CC1(C)CC(O)CC(C)(C)N1[O]`: “inactive”.
Still for that read-out and setting: next, `O=C(Nc1ccc2c(c1)Cc1ccccc1-2)C(F)(F)F`: “inactive”.
For `CCCCCCCCS`, the Potency entry was “inactive”.
On to `CC/C=C/CCO`, for which the Potency entry is “inactive”.
On the same count and under the same terms, the same measure for `CC/C=C\CCO`: “inactive”; for `CC(C)Cc1nccs1`: “inactive”.
Still for that read-out and setting: next, `O=C1CCCN1CCO`: “inactive”.
On the same count and under the same terms, next, `C=CCCC`: “inactive”; `CCCCCO`: “inactive”; `S=c1[nH][nH]c(=S)s1`: “inactive”.
Consider `C1CCN(CN2CCCCC2)CC1`, for which the Potency entry is “inactive”.
Still for that read-out and setting: next, `c1ccc(CN(Cc2ccccc2)Cc2ccccc2)cc1`: “inactive”; `CC(C)(C)NCC(O)COc1ccc(NC(=O)NC2CCCCC2)cc1` (stereo not given): “inactive”.
On the same count and under the same terms, next, `CC(=O)c1ccc(Cl)c(Cl)c1Cl`: “inactive”; `COc1ccc(/C=C/S(=O)(=O)NC(=O)c2ccc(C)cc2Cl)cc1`: “inactive”.

Test system in a further experiment: not listed separately
The experiment in a line: qHTS assay to identify small molecule antagonists of the sonic hedgehog signaling (Shh) pathway (AID 1259369). Also: nearly all actives have a fitted effect of over 45% in size. Also: potency is read from the fitted curve at half-maximal effect. Particulars: NIH/3T3 Gli1-Luc reporter, Shh antagonist, luminescence 24 h; series mostly up to 92.4 µM. The method in brief:
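3T3Gli1-Luc, conditioned-medium-stimulated, 24hr cpd, 37C/5% CO2; Gli1-driven firefly Luc luminescence after 30min RT with luciferase reagent. Cells plated 4hr before cpd.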
(Quantitative high-throughput screening tests each substance at several concentrations.)
As for `CCOc1ccccc1O`, the Potency result was “inactive”.
On to `C=CC(C)CCC=C(C)C` (stereo not given), for which the Potency entry was “inactive”.
Still for that read-out and setting: the same measure for `O=C(c1ccc(Cl)cc1)c1ccc(Cl)cc1`: “inactive”; for `OCCc1ccncc1`: “inactive”; for `CC(C)=CCC/C(C)=C/C=N/O`: “inactive”.
The same measure, in the same setting: the same measure for `O=c1c2ccccc2oc2ccccc12`: “inactive”; for `CCCCCCCCC(=O)OCC(C)OC(=O)CCCCCCCC` (stereo not given): “inactive”.
Still for that read-out and setting: the same measure for `Cc1c(-c2cccnc2)c2ccccc2n1CCCCC(=O)O`: “inactive”; for `O=C(O)c1ccccc1[N+](=O)[O-]`: “inactive”.
Turning to `Sc1nc(S)nc(S)n1`, the Potency entry was “inactive”.
On the same count and under the same terms, next, `O=C(Nc1ccccc1)c1cc([N+](=O)[O-])ccc1Cl`: 21.7 µM (active); `CCC(C)CCCC(C)(C)O` (stereo not given): “inactive”.
For the compound `CC(C)(C(=O)O)c1ccc(C(O)CCCN2CCC(C(O)(c3ccccc3)c3ccccc3)CC2)cc1` (stereo not given), the Potency entry is “inactive”.
On the same count and under the same terms, next, `CCCC(=O)OCc1ccccc1`: “inactive”.
Still for that read-out and setting: the same measure for `NC(=O)c1ccccc1C(N)=O`: “inactive”; for `COc1ccc(CN(CCN(C)C)c2ncccn2)cc1`: “inactive”.
Same read-out and setting: next, `CCCc1ccc(OC)cc1`: “inactive”; `Cc1nc(C)c(C)nc1C`: “inactive”.
For `CC(CCl)OC(C)CCl` (stereo not given), the Potency result is “inactive”.
In the case of `O=C(O)c1ccccc1-n1cc(C(=O)O)c(=O)c2cc(Nc3c(F)cc(F)cc3Cl)c(Cl)cc21`, the Potency entry is “inactive”.
On the same count and under the same terms, next, `CCCCCCCCCCCCCCCCC(=O)O`: “inactive”.
The same measure, in the same setting: the same measure for `CCCC1CCCC(=O)O1` (stereo not given): “inactive”; for `N#C[C@@H]1CC(F)(F)CN1C(=O)CNC1CC2CCC(C1)N2c1ncccn1` (stereo not given in full): “inactive”.
On the same count and under the same terms, next, `CC(=O)Nc1ccn(C2COC(COC(=O)c3ccccc3)O2)c(=O)n1` (stereo not given): “inactive”; `CC1(C)CC(O)CC(C)(C)N1[O]`: “inactive”.
With `O=C(Nc1ccc2c(c1)Cc1ccccc1-2)C(F)(F)F`, the Potency result was “inactive”.
On the same count and under the same terms, next, `CCCCCCCCS`: “inactive”; `CC/C=C/CCO`: “inactive”.
Still for that read-out and setting: the same measure for `CC/C=C\CCO`: “inactive”.
Same read-out and setting: next, `CC(C)Cc1nccs1`: “inactive”; `O=C1CCCN1CCO`: “inactive”.
In the case of `C=CCCC`, the Potency entry is “inactive”.
Still for that read-out and setting: next, `CCCCCO`: “inactive”; `S=c1[nH][nH]c(=S)s1`: “inactive”.
Take `C1CCN(CN2CCCCC2)CC1`: the Potency entry was “inactive”.
In the case of `c1ccc(CN(Cc2ccccc2)Cc2ccccc2)cc1`, the Potency entry was “inactive”.
On the same count and under the same terms, next, `CC(C)(C)NCC(O)COc1ccc(NC(=O)NC2CCCCC2)cc1` (stereo not given): “inactive”.
For the compound `CC(=O)c1ccc(Cl)c(Cl)c1Cl`, the Potency entry was “inactive”.
On the same count and under the same terms, next, `COc1ccc(/C=C/S(=O)(=O)NC(=O)c2ccc(C)cc2Cl)cc1`: “inactive”.

A further experiment has as its target Estrogen receptor beta (Homo sapiens) (UniProt Q92731). Nature of the experiment: qHTS assay to identify small molecule antagonists of the estrogen receptor beta (ER-beta) signaling pathway (AID 1259378; active = well fitted inhibition curve with a large enough effect in the signal ratio in the repeat runs, not every such curve was filed as active; the % refers to the signal ratio; also: potency is read from the fitted curve at half-maximal effect). Particulars: ER-beta-UAS-bla HEK293T, beta-lactamase FRET ratio, 16 h; series mostly up to 92.4 µM. The method, boiled down:
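Antagonist mode: compounds added to beta-lactamase reporter HEK293T ER-beta-UAS cells stimulated with E2 (1nM final), 16 hr at 37C. LiveBLAzer B/G FRET substrate, 2 hours room temperature, fluorescence read-out.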
In the case of `CCOc1ccccc1O`, the Potency result is “inactive”.
The same measure, in the same setting: the same measure for `C=CC(C)CCC=C(C)C` (stereo not given): “inactive”.
The same measure, in the same setting: the same measure for `O=C(c1ccc(Cl)cc1)c1ccc(Cl)cc1`: “inactive”; for `OCCc1ccncc1`: “inactive”; for `CC(C)=CCC/C(C)=C/C=N/O`: “inactive”.
Consider `O=c1c2ccccc2oc2ccccc12`, for which the Potency result is “inactive”.
Consider `CCCCCCCCC(=O)OCC(C)OC(=O)CCCCCCCC` (stereo not given), for which the Potency entry was “inactive”.
Same read-out and setting: next, `Cc1c(-c2cccnc2)c2ccccc2n1CCCCC(=O)O`: “inactive”; `O=C(O)c1ccccc1[N+](=O)[O-]`: “inactive”.
Still for that read-out and setting: the same measure for `Sc1nc(S)nc(S)n1`: “inactive”; for `O=C(Nc1ccccc1)c1cc([N+](=O)[O-])ccc1Cl`: 48.6 µM (active); for `CCC(C)CCCC(C)(C)O` (stereo not given): “inactive”.
Still for that read-out and setting: the same measure for `CC(C)(C(=O)O)c1ccc(C(O)CCCN2CCC(C(O)(c3ccccc3)c3ccccc3)CC2)cc1` (stereo not given): “inactive”; for `CCCC(=O)OCc1ccccc1`: “inactive”.
On to `NC(=O)c1ccccc1C(N)=O`, for which the Potency entry was “inactive”.
The same measure, in the same setting: the same measure for `COc1ccc(CN(CCN(C)C)c2ncccn2)cc1`: “inactive”; for `CCCc1ccc(OC)cc1`: “inactive”.
Still for that read-out and setting: the same measure for `Cc1nc(C)c(C)nc1C`: “inactive”; for `CC(CCl)OC(C)CCl` (stereo not given): “inactive”.
On the same count and under the same terms, next, `O=C(O)c1ccccc1-n1cc(C(=O)O)c(=O)c2cc(Nc3c(F)cc(F)cc3Cl)c(Cl)cc21`: “inactive”.
Consider `CCCCCCCCCCCCCCCCC(=O)O`, for which the Potency result was “inactive”.
Same read-out and setting: the same measure for `CCCC1CCCC(=O)O1` (stereo not given): “inactive”; for `N#C[C@@H]1CC(F)(F)CN1C(=O)CNC1CC2CCC(C1)N2c1ncccn1` (stereo not given in full): “inactive”.
The same measure, in the same setting: next, `CC(=O)Nc1ccn(C2COC(COC(=O)c3ccccc3)O2)c(=O)n1` (stereo not given): “inactive”; `CC1(C)CC(O)CC(C)(C)N1[O]`: “inactive”; `O=C(Nc1ccc2c(c1)Cc1ccccc1-2)C(F)(F)F`: “inactive”.
Same read-out and setting: next, `CCCCCCCCS`: “inactive”.
Consider `CC/C=C/CCO`, for which the Potency result was “inactive”.
As to `CC/C=C\CCO`, the Potency result is “inactive”.
Regarding `CC(C)Cc1nccs1`, the Potency result was “inactive”.
The same measure, in the same setting: next, `O=C1CCCN1CCO`: “inactive”; `C=CCCC`: “inactive”; `CCCCCO`: “inactive”.
Still for that read-out and setting: next, `S=c1[nH][nH]c(=S)s1`: “inactive”; `C1CCN(CN2CCCCC2)CC1`: “inactive”.
On the same count and under the same terms, next, `CC(C)(C)NCC(O)COc1ccc(NC(=O)NC2CCCCC2)cc1` (stereo not given): “inactive”.
On to `CC(=O)c1ccc(Cl)c(Cl)c1Cl`, for which the Potency result is “inactive”.
